# Measurements: article PMC11062922 (Nature Chemical Biology, 2023)
# Like-named read-outs stand apart in the source and are kept apart here.
# Columns and labels:
# Design in all cases: species or system human, MV4-11 + K-562 + COLO205 + SK-N-BE2 + OVCAR-8
# [1] = test system: AKT2; settings: read-out: apparent Kd; compound concentrations:100 nM and 1000 nM (sheet 'Samples'); n = 1
# [2] = test system: CDC42BPA; settings: read-out: apparent Kd; compound concentrations:100 nM and 1000 nM (sheet 'Samples'); n = 1
# [3] = test system: CDC42BPG; settings: read-out: apparent Kd; compound concentrations:100 nM and 1000 nM (sheet 'Samples'); n = 1
# [4] = test system: CIT; settings: read-out: apparent Kd; compound concentrations:100 nM and 1000 nM (sheet 'Samples'); n = 1
# [5] = test system: GSK3A; settings: read-out: apparent Kd; compound concentrations:100 nM and 1000 nM (sheet 'Samples'); n = 1
# [6] = test system: GSK3B; settings: read-out: apparent Kd; compound concentrations:100 nM and 1000 nM (sheet 'Samples'); n = 1
# [7] = test system: LATS1; settings: read-out: apparent Kd; compound concentrations:100 nM and 1000 nM (sheet 'Samples'); n = 1
# [8] = test system: MAPKAPK2; settings: read-out: apparent Kd; compound concentrations:100 nM and 1000 nM (sheet 'Samples'); n = 1
# [9] = test system: MARK2; settings: read-out: apparent Kd; compound concentrations:100 nM and 1000 nM (sheet 'Samples'); n = 1
# [10] = test system: MARK3; settings: read-out: apparent Kd; compound concentrations:100 nM and 1000 nM (sheet 'Samples'); n = 1
# [11] = test system: MARK4; settings: read-out: apparent Kd; compound concentrations:100 nM and 1000 nM (sheet 'Samples'); n = 1
# [12] = test system: PAK4; settings: read-out: apparent Kd; compound concentrations:100 nM and 1000 nM (sheet 'Samples'); n = 1
# [13] = test system: PAK6; settings: read-out: apparent Kd; compound concentrations:100 nM and 1000 nM (sheet 'Samples'); n = 1
# [14] = test system: PKN1; settings: read-out: apparent Kd; compound concentrations:100 nM and 1000 nM (sheet 'Samples'); n = 1
# [15] = test system: PKN3; settings: read-out: apparent Kd; compound concentrations:100 nM and 1000 nM (sheet 'Samples'); n = 1
# [16] = test system: PRKACA; settings: read-out: apparent Kd; compound concentrations:100 nM and 1000 nM (sheet 'Samples'); n = 1
# [17] = test system: PRKACB; settings: read-out: apparent Kd; compound concentrations:100 nM and 1000 nM (sheet 'Samples'); n = 1
# [18] = test system: PRKCD; settings: read-out: apparent Kd; compound concentrations:100 nM and 1000 nM (sheet 'Samples'); n = 1
# [19] = test system: PRKCI; settings: read-out: apparent Kd; compound concentrations:100 nM and 1000 nM (sheet 'Samples'); n = 1
# [20] = test system: PRKG1; settings: read-out: apparent Kd; compound concentrations:100 nM and 1000 nM (sheet 'Samples'); n = 1
# [21] = test system: PRKX; settings: read-out: apparent Kd; compound concentrations:100 nM and 1000 nM (sheet 'Samples'); n = 1
# [22] = test system: ROCK2; settings: read-out: apparent Kd; compound concentrations:100 nM and 1000 nM (sheet 'Samples'); n = 1
# [23] = test system: RPS6KA4; settings: read-out: apparent Kd; compound concentrations:100 nM and 1000 nM (sheet 'Samples'); n = 1
# [24] = test system: ADRBK1; settings: read-out: apparent Kd, compound concentrations: 100 nM and 1000 nM (sheet 'Samples'), n = 1
# [25] = test system: ERBB3; settings: read-out: apparent Kd; compound concentrations: 100 nM and 1000 nM (sheet 'Samples'), CATDS: 0.13947545743424; n = 1
# [26] = test system: MAP2K1; settings: read-out: apparent Kd; compound concentrations: 100 nM and 1000 nM (sheet 'Samples'), CATDS: 0.50931897145829497; n = 1
# [27] = test system: MAP2K2; settings: read-out: apparent Kd, compound concentrations: 100 nM and 1000 nM (sheet 'Samples'), n = 1
# [28] = test system: NQO2; settings: read-out: apparent Kd, compound concentrations: 100 nM and 1000 nM (sheet 'Samples'), n = 1
# [29] = test system: AGK; settings: read-out: apparent Kd; compound concentrations: 100 nM and 1000 nM (sheet 'Samples'), CATDS: 0.56358245780801897; n = 1
# [30] = test system: CSNK1G1; settings: read-out: apparent Kd; compound concentrations: 100 nM and 1000 nM (sheet 'Samples'), CATDS: 0.16245140586904; n = 1
# [31] = test system: PDXK; settings: read-out: apparent Kd; compound concentrations: 100 nM and 1000 nM (sheet 'Samples'), CATDS: 0.18883200846926201; n = 1
# [32] = test system: TP53RK; settings: read-out: apparent Kd; compound concentrations: 100 nM and 1000 nM (sheet 'Samples'), CATDS: 0.1506883600127; n = 1
# [33] = test system: VDAC3; settings: read-out: apparent Kd; compound concentrations: 100 nM and 1000 nM (sheet 'Samples'), CATDS: 0.190251033630114; n = 1
# [34] = test system: NNT; settings: read-out: apparent Kd; compound concentrations: 100 nM and 1000 nM (sheet 'Samples'), CATDS: 0.33555608244827101; n = 1
smiles,measurement,setting,value
CCn1c(-c2nonc2N)nc2c(C#CC(C)(C)O)ncc(OCCCCN)c21.CCn1c(-c2nonc2N)nc2c(C#CC(C)(C)O)ncc(OCCCCN)c21.O=C(O)C(F)(F)F.O=C(O)C(F)(F)F [GSK507274A],potency estimated from few doses,[1],1.44 µM
same,potency estimated from few doses,[2],2.2 µM
same,potency estimated from few doses,[3],1.8 µM
same,potency estimated from few doses,[4],0.554 µM
same,potency estimated from few doses,[5],0.328 µM
same,potency estimated from few doses,[6],0.488 µM
same,potency estimated from few doses,[7],0.0839 µM
same,potency estimated from few doses,[8],1.37 µM
same,potency estimated from few doses,[9],0.44 µM
same,potency estimated from few doses,[10],0.178 µM
same,potency estimated from few doses,[11],0.629 µM
same,potency estimated from few doses,[12],0.0309 µM
same,potency estimated from few doses,[13],0.0993 µM
same,potency estimated from few doses,[14],0.191 µM
same,potency estimated from few doses,[15],0.013 µM
same,potency estimated from few doses,[16],0.787 µM
same,potency estimated from few doses,[17],0.965 µM
same,potency estimated from few doses,[18],1.45 µM
same,potency estimated from few doses,[19],1.89 µM
same,potency estimated from few doses,[20],1.07 µM
same,potency estimated from few doses,[21],0.0541 µM
same,potency estimated from few doses,[22],0.446 µM
same,potency estimated from few doses,[23],0.749 µM
Cn1c(=O)c(F)c(Nc2ccc(I)cc2F)c2c(=O)n(OC[C@H](O)CO)cnc21 [TPKI-16],potency estimated from few doses,[24]; CATDS: 0.13244009116627101,1.78 µM
same,potency estimated from few doses,[25],1.37 µM
same,potency estimated from few doses,[26],0.0122 µM
same,potency estimated from few doses,[27]; CATDS: 0.45776902126379299,0.015 µM
same,potency estimated from few doses,[28]; CATDS: 0.16308472458482501,0.677 µM
Cc1ccc(S(=O)(=O)Nc2ccc(Nc3nccc(Nc4cccc5[nH]ncc45)n3)cc2)cc1 [GSK581271A],potency estimated from few doses,[29],1.53 µM
same,potency estimated from few doses,[27]; CATDS: 0.44930961839154798,2.42 µM
CCn1cnc2c(N)ncnc21 [GW345098X],potency estimated from few doses,[24]; CATDS: 0.15222698888400599,2.4 µM
same,potency estimated from few doses,[30],2.08 µM
same,potency estimated from few doses,[28]; CATDS: 0.164283529908442,2.04 µM
same,potency estimated from few doses,[31],1.56 µM
same,potency estimated from few doses,[32],2.45 µM
same,potency estimated from few doses,[33],1.54 µM
Cc1cc(N2Cc3ccccc3C2)nc(Nc2ccc(S(=O)(=O)N3CCOCC3)cc2)n1.Cl [GSK1669917A],potency estimated from few doses,[24]; CATDS: 0.38079622737555602,1.29 µM
same,potency estimated from few doses,[27]; CATDS: 0.29465532437802699,2.17 µM
same,potency estimated from few doses,[34],1.64 µM
